According to PubChem BioAssay (EPA / NIEHS):
Some compounds were tested as several samples or in several runs, with calls that do not always agree. The source made the active and inactive calls. How the source made its calls: active means hit-call score of the fitted dose curve at least 0.9, where 1 is the maximum; inactive means score below 0.9.

Experiment: CEETOX_H295R_OHPREG: CeeTox H295R High-throughput Steroidogenesis Assay for OH-Pregnenolone (OHPREG) (AID 2283434)
Settings: actives raise or lower the signal
Summary of the method: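 Secreted 17alpha-hydroxypregnenolone measured by HPLC-MS/MS after liquid-liquid extraction. Human adrenal H295R cells received 48 h forskolin (10 uM) stimulation before 48 h chemical exposure at 0.1% final DMSO; MTT viability in same wells; bidirectional fit against DMSO.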

Row | Compound | outcome | AC50
1 | CC(=O)c1ccc2ccccc2c1 | inactive | 
2 | CC=CC(=O)C1=C(C)C=CCC1(C)C | inactive | 
3 | C#C[C@]1(O)CC[C@H]2[C@@H]3CCc4cc(O)ccc4[C@H]3CC[C@@]21C |  | 369 nM (active)
4 | OCC=Cc1ccccc1 | inactive | 
5 | CC(C)(C)c1cccc(O)c1 | inactive | 
6 | COc1ccc2[nH]cc(CCNC(C)=O)c2c1 | inactive | 
7 | OCCCO | inactive | 
8 | C[C@]12CC[C@@H]3c4ccc(O)cc4CC[C@H]3[C@@H]1CC[C@@H]2O |  | 1570 nM (active)
9 | CCCCCC(=O)O[C@]1(C(C)=O)CC[C@H]2[C@@H]3CCC4=CC(=O)CC[C@]4(C)[C@H]3CC[C@@]21C |  | 11400 nM (active)
10 | O=C(c1ccc(OCCN2CCCCC2)cc1)c1c(-c2ccc(O)cc2)sc2cc(O)ccc12 |  | 350 nM (active)
11 | O=C(OCc1ccccc1)c1ccccc1O | inactive | 
12 | CCCCCCCCCCCCN1CCOCC1 |  | 645 nM (active)
13 | CC(=N[Si](C)(C)C)O[Si](C)(C)C | inactive | 
14 | c1coc(CNc2ncnc3nc[nH]c23)c1 | inactive | 
15 | CCCc1ccc(O)cc1 | inactive | 
16 | CC/C(=C(\c1ccccc1)c1ccc(OCCN(C)C)cc1)c1ccccc1 | inactive | 311 nM (active)
17 | CC(=O)C1=C(C)[C@@H]2C[C@@]3(C1)[C@H](C)CC[C@H]3C2(C)C | inactive | 
18 | c1ccc(OCCOc2ccccc2)cc1 | inactive | 

Experiment: CEETOX_H295R_OHPROG: CeeTox H295R High-throughput Steroidogenesis Assay for OH-Progesterone (OHPROG) (AID 2283435);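 on AC50: 17alpha-hydroxyprogesterone secreted into medium measured by HPLC-MS/MS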
Settings: actives raise or lower the signal
Summary of the method: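 Human adrenocortical H295R cells, passage 10 or lower, were treated with chemical for 48 h after forskolin priming, and hormone output in the medium was quantified by LC-MS/MS.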

Row | Compound | AC50 | outcome
19 | CC(=O)c1ccc2ccccc2c1 | 50000 nM (active) | 
20 | CC=CC(=O)C1=C(C)C=CCC1(C)C |  | inactive
21 | C#C[C@]1(O)CC[C@H]2[C@@H]3CCc4cc(O)ccc4[C@H]3CC[C@@]21C |  | inactive
22 | OCC=Cc1ccccc1 |  | inactive
23 | CC(C)(C)c1cccc(O)c1 |  | inactive
24 | COc1ccc2[nH]cc(CCNC(C)=O)c2c1 | 3070 nM (active) | 
25 | OCCCO |  | inactive
26 | C[C@]12CC[C@@H]3c4ccc(O)cc4CC[C@H]3[C@@H]1CC[C@@H]2O |  | inactive
27 | CCCCCC(=O)O[C@]1(C(C)=O)CC[C@H]2[C@@H]3CCC4=CC(=O)CC[C@]4(C)[C@H]3CC[C@@]21C |  | inactive
28 | O=C(c1ccc(OCCN2CCCCC2)cc1)c1c(-c2ccc(O)cc2)sc2cc(O)ccc12 |  | inactive
29 | O=C(OCc1ccccc1)c1ccccc1O | 50000 nM (active) | 
30 | CCCCCCCCCCCCN1CCOCC1 | 1860 nM (active) | 
31 | CC(=N[Si](C)(C)C)O[Si](C)(C)C |  | inactive
32 | c1coc(CNc2ncnc3nc[nH]c23)c1 |  | inactive
33 | CCCc1ccc(O)cc1 |  | inactive
34 | CC/C(=C(\c1ccccc1)c1ccc(OCCN(C)C)cc1)c1ccccc1 | 161 nM (active) | inactive
35 | CC(=O)C1=C(C)[C@@H]2C[C@@]3(C1)[C@H](C)CC[C@H]3C2(C)C |  | inactive
36 | c1ccc(OCCOc2ccccc2)cc1 | 36900 nM (active) | 

Experiment: CEETOX_H295R_ANDR: CeeTox H295R High-throughput Steroidogenesis Assay for Androstenedione (ANDR) (AID 2283436);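 further: human H295R adrenal cells exposed for 48 h with androstenedione measured in medium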
Settings: actives raise or lower the signal
Procedure: CEETOX_H295R is a cell-based, multiplexed-readout assay that uses H295R, a human adrenal gland cell line, with measurements taken at 48 hours after chemical dosing in a 96-well plate.CEETOX_H295R_ANDR is one of 23 assay component(s) measured or calculated from the CEETOX_H295R assay. It is designed to make measurements of hormone induction, a form of inducible reporter, as detected with absorbance signals by HPLC-MS-MS technology.Data from the assay component CEETOX_H295R_ANDR was analyzed into 1 assay endpoint. This assay endpoint, CEETOX_H295R_ANDR, was analyzed with bidirectional fitting relative to DMSO as the negative control and baseline of activity. […] To generalize the intended target to other relatable targets, this assay endpoint is annotated to the steroid hormone intended target family, where the subfamily is androgens.
Cell culture and media preparation procedures were conducted in accordance with OECD Test No. 456 guidelines, with minor modifications. H295R cells (ATCC CRL-2128) were expanded for 5 passages and frozen in batches in liquid nitrogen. Prior to the steroidogenesis assay, H295R cells were thawed and passed at least 4 times. The maximum passage was 10. Cells were maintained in a 1:1 mixture of DMEM/F12 supplemented with 5ml/L ITS+ Premix (BD Bioscience) and 12.5 ml/L Nu-Serum (BD Bioscience). […] For steroid quantification, media samples were shipped to OpAns, LLC (Durham, NC) on dry ice, and samples were thawed to room temperature prior to liquid-liquid extraction. […] Steroid hormones were separated by HPLC, eluted using a reverse phase C18 gradient with electrospray positive ionization, followed by quantification by tandem mass spectrometry (MS/MS). Data were acquired on a MassHunter Workstation Acquisition version B03.01 (Agilent Technologies, Inc.) and processed using MassHunter Quantitative Analysis for QQQ. Accuracy was determined for each hormone analyte from 3 standards to determine upper and lower limits of quantification (ULOQ and LLOQ, respectively) using a 7-point standard curve. Precision and accuracy of the extraction and quantification methods were calculated as the percent relative standard deviation (%RSD) of the spiked standards and percent spiked standard recovered, respectively. […] Test medium was removed following chemical exposure, and cell viability was evaluated in the same wells by MTT. […] Absorbance was read at 570 and 650nm using a Packard Fusion microplate reader. Background correction of absorbance units was used to determine percent change relative to controls. […] When a test chemical reduced cell viability to 20% - 70%, the test chemical was diluted 10-fold and re-evaluated, but if cell viability was <20%, then the test chemical was diluted 100-fold and re-evaluated. […]

Row | Compound | outcome
37 | CC=CC(=O)C1=C(C)C=CCC1(C)C | inactive
38 | CC(C)(C)c1cccc(O)c1 | inactive
39 | OCCCO | inactive
40 | CC(=N[Si](C)(C)C)O[Si](C)(C)C | inactive

Experiment: CEETOX_H295R_CORTIC: CeeTox H295R High-throughput Steroidogenesis Assay for Corticosterone (CORTIC) (AID 2283437)
Settings: actives raise or lower the signal
Summary of the method: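 Medium corticosterone was quantified by tandem mass spectrometry following 48 hours of chemical exposure (0.1% DMSO) in human H295R cells previously stimulated 48 hours with 10 uM forskolin. Viability checked by MTT; chemicals diluted and retested when viability fell below 70%.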

Row | Compound | outcome | AC50
41 | CC(=O)c1ccc2ccccc2c1 | inactive | 
42 | CC=CC(=O)C1=C(C)C=CCC1(C)C | inactive | 
43 | C#C[C@]1(O)CC[C@H]2[C@@H]3CCc4cc(O)ccc4[C@H]3CC[C@@]21C |  | 142 nM (active)
44 | CC(C)(C)c1cccc(O)c1 | inactive | 
45 | COc1ccc2[nH]cc(CCNC(C)=O)c2c1 |  | 10500 nM (active)
46 | OCCCO | inactive | 
47 | C[C@]12CC[C@@H]3c4ccc(O)cc4CC[C@H]3[C@@H]1CC[C@@H]2O |  | 479 nM (active)
48 | CCCCCC(=O)O[C@]1(C(C)=O)CC[C@H]2[C@@H]3CCC4=CC(=O)CC[C@]4(C)[C@H]3CC[C@@]21C | inactive | 
49 | O=C(c1ccc(OCCN2CCCCC2)cc1)c1c(-c2ccc(O)cc2)sc2cc(O)ccc12 | inactive | 
50 | O=c1cc(-c2ccc(O)cc2)oc2cc(O)cc(O)c12 | inactive | 
51 | O=C(OCc1ccccc1)c1ccccc1O | inactive | 
52 | CCCCCCCCCCCCN1CCOCC1 | inactive | 
53 | CC(=N[Si](C)(C)C)O[Si](C)(C)C | inactive | 
54 | c1coc(CNc2ncnc3nc[nH]c23)c1 | inactive | 
55 | CCCc1ccc(O)cc1 |  | 36400 nM (active)
56 | CC/C(=C(\c1ccccc1)c1ccc(OCCN(C)C)cc1)c1ccccc1 | inactive | 
57 | c1ccc(OCCOc2ccccc2)cc1 | inactive | 

Experiment: CEETOX_H295R_CORTISOL: CeeTox H295R High-throughput Steroidogenesis Assay for Cortisol (AID 2283438);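 further: cortisol secreted into medium quantified by LC-MS/MS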
Settings: actives raise or lower the signal
Summary of the method: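 Steroidogenesis in H295R, per modified OECD 456: 48 h forskolin (10 uM), then 48 h exposure, 0.1% DMSO. Cortisol by extraction and tandem MS; viability by MTT (570/650 nm); cytotoxic chemicals diluted and re-tested.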

Row | Compound | outcome | AC50
58 | CC(=O)c1ccc2ccccc2c1 | inactive | 
59 | CC=CC(=O)C1=C(C)C=CCC1(C)C | inactive | 
60 | C#C[C@]1(O)CC[C@H]2[C@@H]3CCc4cc(O)ccc4[C@H]3CC[C@@]21C | inactive | 
61 | CC(C)(C)c1cccc(O)c1 | inactive | 
62 | COc1ccc2[nH]cc(CCNC(C)=O)c2c1 | inactive | 
63 | OCCCO | inactive | 
64 | C[C@]12CC[C@@H]3c4ccc(O)cc4CC[C@H]3[C@@H]1CC[C@@H]2O |  | 2630 nM (active)
65 | CCCCCC(=O)O[C@]1(C(C)=O)CC[C@H]2[C@@H]3CCC4=CC(=O)CC[C@]4(C)[C@H]3CC[C@@]21C |  | 6660 nM (active)
66 | O=C(c1ccc(OCCN2CCCCC2)cc1)c1c(-c2ccc(O)cc2)sc2cc(O)ccc12 | inactive | 
67 | O=c1cc(-c2ccc(O)cc2)oc2cc(O)cc(O)c12 | inactive | 
68 | O=C(OCc1ccccc1)c1ccccc1O | inactive | 
69 | CCCCCCCCCCCCN1CCOCC1 | inactive | 
70 | CC(=N[Si](C)(C)C)O[Si](C)(C)C | inactive | 
71 | CCCc1ccc(O)cc1 | inactive | 
72 | CC/C(=C(\c1ccccc1)c1ccc(OCCN(C)C)cc1)c1ccccc1 | inactive | 
73 | c1ccc(OCCOc2ccccc2)cc1 | inactive | 
